PubChem BioAssay
Results with a measured potency or affinity are listed apart. Unmarked numbers belong to inactive results. No rule for the calls is given here.

Assay: A2780 cell killing – plate reader, dry powder samples, cytotoxicity control, dose response (AID 743046);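 also: 0% = neutral control wells and -100% = cytotoxic reference compound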
Conditions: A2780 ovarian cancer cytotoxicity; series mostly up to 35 µM; activity change, negative = cytotoxicity: at the top concentration

Row | SMILES | activity change, negative = cytotoxicity [%]
1 | C[C@@H]1CN([C@@H](C)CO)C(=O)Cc2cc(NS(=O)(=O)c3ccc(Cl)cc3)ccc2O[C@H]1CN(C)Cc1ccc(C(F)(F)F)cc1 | 15.9
2 | Cc1ccc(S(=O)(=O)Nc2ccc3c(c2)C(=O)N([C@@H](C)CO)C[C@@H](C)[C@@H](CN(C)C)OCCCC[C@H](C)O3)cc1 | -6.59
3 | C[C@@H]1CN([C@@H](C)CO)S(=O)(=O)c2ccc(C#Cc3ccncc3)cc2O[C@@H]1CN(C)C(=O)C1CCCCC1 | -7.74
4 | CNC[C@H]1Oc2ccc(NC(=O)NC(C)C)cc2CC(=O)N([C@@H](C)CO)C[C@@H]1C | 11.8
5 | CNC[C@@H]1Oc2ccc(NC(=O)NC(C)C)cc2CC(=O)N([C@@H](C)CO)C[C@@H]1C | 14

Assay: OVCAR8 cell viability loss – plate reader, dry powder samples, PAX8 project, dose response (AID 743197)
Conditions: series mostly up to 35 µM; activity change, negative = cytotoxicity: at the top concentration

Row | SMILES | activity change, negative = cytotoxicity
6 | C[C@@H]1CN([C@@H](C)CO)C(=O)Cc2cc(NS(=O)(=O)c3ccc(Cl)cc3)ccc2O[C@H]1CN(C)Cc1ccc(C(F)(F)F)cc1 | 17.4%
7 | Cc1ccc(S(=O)(=O)Nc2ccc3c(c2)C(=O)N([C@@H](C)CO)C[C@@H](C)[C@@H](CN(C)C)OCCCC[C@H](C)O3)cc1 | 23.7% [at 16 µM]
8 | C[C@@H]1CN([C@@H](C)CO)S(=O)(=O)c2ccc(C#Cc3ccncc3)cc2O[C@@H]1CN(C)C(=O)C1CCCCC1 | -2.13%
9 | CNC[C@H]1Oc2ccc(NC(=O)NC(C)C)cc2CC(=O)N([C@@H](C)CO)C[C@@H]1C | 19.1%
10 | CNC[C@@H]1Oc2ccc(NC(=O)NC(C)C)cc2CC(=O)N([C@@H](C)CO)C[C@@H]1C | 19.4%
